Assay results published in PubChem BioAssay (Tox21).
Records with an inconclusive call do not appear. Calls of active or inactive are those of the source. Unless noted, the call rests on the fitted dose curve; in most records, active means well fitted curve in the direction sought with a large enough effect in the repeat runs; inconclusive means weak or mixed curves; inactive means no such curve, though single readings can be large; an effect the other way counts as inactive or inconclusive.

Experiments:
[1] = qHTS assay to identify small molecule antagonists of the peroxisome proliferator-activated receptor delta (PPARd) signaling pathway - cell viability counter screen (AID 743213); further: nearly all actives have a fitted effect of over 50% in size
Outline: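 Viability counter-screen, qHTS format: PPARd-bla HEK293H, L165041 300 nM final, 17 h compound exposure at 37 C, CellTiter-Glo luminescence after 30 min RT.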

[2] = molecular target: Peroxisome proliferator-activated receptor delta (Homo sapiens) (UniProt Q03181); test: qHTS assay to identify small molecule antagonists of the peroxisome proliferator-activated receptor delta (PPARd) signaling pathway (AID 743215; active means well fitted inhibition curve with a large enough effect in the signal ratio in the repeat runs, not every such curve was filed as active; the % refers to the signal ratio;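 further: cells stimulated with agonist L165041 at 300 nM final during compound exposure; series mostly up to about 62 µM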)
Sequence of Peroxisome proliferator-activated receptor delta (Homo sapiens) (Q03181 whole entry, looked up): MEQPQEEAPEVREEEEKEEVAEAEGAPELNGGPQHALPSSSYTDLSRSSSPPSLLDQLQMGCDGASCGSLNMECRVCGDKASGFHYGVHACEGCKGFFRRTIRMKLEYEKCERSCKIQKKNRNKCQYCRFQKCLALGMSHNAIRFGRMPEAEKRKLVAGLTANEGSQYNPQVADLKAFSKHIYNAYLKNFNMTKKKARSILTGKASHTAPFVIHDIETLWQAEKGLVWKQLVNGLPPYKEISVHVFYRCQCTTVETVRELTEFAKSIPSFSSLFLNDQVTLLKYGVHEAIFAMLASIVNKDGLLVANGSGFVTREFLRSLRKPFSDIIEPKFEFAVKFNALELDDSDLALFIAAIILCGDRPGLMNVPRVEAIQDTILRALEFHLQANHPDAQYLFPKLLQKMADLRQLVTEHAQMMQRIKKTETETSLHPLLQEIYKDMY
Outline: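 HEK293H UAS-bla, PPARd; agonist L165041 300 nM final with cpd in DMSO; 37 C 17 h; FRET substrate, RT 2 h; fluorescence intensity.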

[3] = qHTS assay to identify small molecule agonists of the farnesoid-X-receptor (FXR) signaling pathway - cell viability counter screen (AID 743218); further: nearly all actives have a fitted effect of over 45% in size
Outline: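 Parallel cytotoxicity test: compound-treated (16 h, 37 C) HEK 293T FXR-bla reporter cells were lysed with CellTiter-Glo and luminescence recorded.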

[4] = qHTS assay to identify small molecule antagonists of the farnesoid-X-receptor (FXR) signaling pathway - cell viability counter screen (AID 743221; active means well fitted cell-killing curve with a large enough effect in the repeat runs, not every such curve was filed as active; further: nearly all actives have a fitted effect of over 50% in size)
Outline: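 Luminescence from CellTiter-Glo measures cytotoxicity in GeneBLAzer FXR-UAS-bla HEK 293T cells. Cells were exposed to compounds with 50 uM chenodeoxycholic acid (final) for 16 h at 37 C, in wells also used for the reporter readout.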

[5] = molecular target: Vitamin D3 receptor (Homo sapiens) (UniProt P11473); test: qHTS assay to identify small molecule agonists of the vitamin D receptor (VDR) signaling pathway (AID 743222; calls by dose curve)
Sequence of Vitamin D3 receptor (Homo sapiens) (P11473 whole entry, looked up): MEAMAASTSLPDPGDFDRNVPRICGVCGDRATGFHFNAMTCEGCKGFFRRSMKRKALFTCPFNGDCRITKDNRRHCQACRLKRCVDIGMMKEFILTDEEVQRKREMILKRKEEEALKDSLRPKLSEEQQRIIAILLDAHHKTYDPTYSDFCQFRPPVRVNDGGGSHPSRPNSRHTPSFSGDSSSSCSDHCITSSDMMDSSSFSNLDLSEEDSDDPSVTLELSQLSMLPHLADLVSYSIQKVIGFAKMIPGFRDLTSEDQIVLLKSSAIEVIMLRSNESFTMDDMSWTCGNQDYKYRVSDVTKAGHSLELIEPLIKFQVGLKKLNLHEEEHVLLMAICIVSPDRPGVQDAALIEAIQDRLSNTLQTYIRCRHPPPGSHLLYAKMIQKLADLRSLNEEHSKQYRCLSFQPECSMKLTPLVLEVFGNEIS
Outline: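 In VDR-bla cells, compound-induced beta-lactamase expression is quantified by FRET substrate fluorescence. Treatment lasts 16 h at 37C; substrate develops 2 h at room temperature.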

[6] = qHTS assay to identify small molecule agonists of the vitamin D receptor (VDR) signaling pathway - cell viability counter screen (AID 743224); further: series mostly up to about 63 µM; nearly all actives have a fitted effect of over 50% in size
Outline: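 Plated VDR-bla cells (4 h, 37C) received compound, incubated 16 h, then LiveBLAzer substrate 2 h RT; CellTiter-Glo added afterwards, luminescence read at 30 min.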

[7] = molecular target: Vitamin D3 receptor (Homo sapiens) (UniProt P11473); test: qHTS assay to identify small molecule antagonists of the vitamin D receptor (VDR) signaling pathway (AID 743223; active means well fitted inhibition curve with a large enough effect in the signal ratio in the repeat runs, not every such curve was filed as active; the % refers to the signal ratio)
Outline: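 Antagonist mode uses 1alpha,25-dihydroxyvitamin D3 at 3 nM final as stimulus. VDR-bla cells receive compounds in DMSO, incubate 16 h at 37C, then a beta-lactamase FRET substrate for 2 h at room temperature before fluorescence measurement.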

[8] = molecular target: Peroxisome proliferator-activated receptor delta (Homo sapiens) (UniProt Q03181); test: qHTS assay to identify small molecule agonists of the peroxisome proliferator-activated receptor delta (PPARd) signaling pathway (AID 743212; calls by dose curve)
Outline: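 GeneBLAzer PPARd UAS-bla HEK293H cells (beta-lactamase reporter under UAS control), plated and rested 5 h at 37 C, then exposed to compounds in DMSO at 37 C; LiveBLAzer B/G FRET substrate added, 2 h room temperature, fluorescence read.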

[9] = molecular target: Bile acid receptor (Homo sapiens) (UniProt Q96RI1); test: qHTS assay to identify small molecule antagonists of the farnesoid-X-receptor (FXR) signaling pathway (AID 743217; active means well fitted inhibition curve with a large enough effect in the signal ratio in the repeat runs, not every such curve was filed as active; the % refers to the signal ratio)
Sequence of Bile acid receptor (Homo sapiens) (Q96RI1 whole entry, looked up): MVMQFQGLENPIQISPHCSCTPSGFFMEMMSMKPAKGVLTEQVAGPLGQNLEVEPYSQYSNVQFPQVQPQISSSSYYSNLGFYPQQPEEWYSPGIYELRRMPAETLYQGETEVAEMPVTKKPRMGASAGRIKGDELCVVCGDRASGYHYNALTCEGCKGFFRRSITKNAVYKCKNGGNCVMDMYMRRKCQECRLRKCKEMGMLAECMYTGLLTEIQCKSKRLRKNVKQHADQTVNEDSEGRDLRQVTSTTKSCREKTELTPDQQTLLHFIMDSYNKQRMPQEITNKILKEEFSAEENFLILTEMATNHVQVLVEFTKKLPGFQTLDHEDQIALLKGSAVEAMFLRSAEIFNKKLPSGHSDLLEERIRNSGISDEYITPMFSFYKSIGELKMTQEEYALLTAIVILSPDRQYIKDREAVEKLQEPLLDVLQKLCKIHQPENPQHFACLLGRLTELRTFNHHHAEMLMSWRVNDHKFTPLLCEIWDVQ
Outline: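 GeneBLAzer FXR-UAS-bla HEK 293T, CDCA-stimulated (50 uM final). Compound treatment 16 h, 37 °C. Detection: beta-lactamase cleavage of B/G FRET substrate, fluorescence.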

[10] = molecular target: Bile acid receptor (Homo sapiens) (UniProt Q96RI1); test: qHTS assay to identify small molecule agonists of the farnesoid-X-receptor (FXR) signaling pathway (AID 743220; active means well fitted activation curve with a large enough effect in the signal ratio in the repeat runs, not every such curve was filed as active; the % refers to the signal ratio)
Outline: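 Beta-lactamase reporter under UAS control in GeneBLAzer FXR HEK 293T cells (5000/well) measured with LiveBLAzer FRET substrate after 2 h at room temperature. Compound exposure lasted 16 h at 37C.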
On the % scale 0 is the no-effect control and ±100 the full control effect.

Cc1ccc(O)c(C(=O)c2ccccc2)c1
inactive: outcome [1] | outcome [2] | outcome [3] | outcome [4] | outcome [5] | outcome [6]

Cc1cc(C)c(N)c(Cl)c1
inactive: outcome [1] | outcome [2] | outcome [3] | outcome [4] | outcome [5] | outcome [7] | outcome [6]

CSC(=O)c1cccc2nnsc12
inactive: outcome [8] | outcome [2] | outcome [4] | outcome [5] | outcome [7] | outcome [6]

CC(C)(C)OC(=O)c1ccccc1C(=O)O
inactive: outcome [1] | outcome [2] | outcome [9] | outcome [10] | outcome [4] | outcome [5] | outcome [7] | outcome [6]

Cc1nnc(C(=O)NC(C)(C)c2nc(C(=O)NCc3ccc(F)cc3)c(O)c(=O)n2C)o1
inactive: outcome [8] | outcome [3] | outcome [4] | outcome [5] | outcome [7] | outcome [6]

C[C@@H]1CCC[C@H](C)N1CCCC(O)(c1ccccc1)c1ccccn1 (stereo partly drawn)
inactive: outcome [8] | outcome [3] | outcome [6]

Cc1ccc(NC(N)=O)cc1
inactive: outcome [8] | outcome [2] | outcome [3] | outcome [5] | outcome [7] | outcome [6]

CC/C=C/CCCCCCCCCCOC(C)=O
inactive: outcome [1] | outcome [2] | outcome [3] | outcome [4] | outcome [5] | outcome [7] | outcome [6]

Cc1cc(N)no1
inactive: outcome [1] | outcome [2] | outcome [3] | outcome [4] | outcome [5] | outcome [7] | outcome [6]

C[n+]1ccccc1/C=N/O
inactive: outcome [8] | outcome [2] | outcome [3] | outcome [4] | outcome [5] | outcome [7] | outcome [6]

COC(=O)c1cc(Cl)c(NC(C)=O)cc1OC
inactive: outcome [1] | outcome [2] | outcome [9] | outcome [3] | outcome [10] | outcome [4] | outcome [5] | outcome [7] | outcome [6]

COc1ccccc1N1CCN(CC(O)COc2cc(OC)c(OC)c(OC)c2)CC1 (stereo not drawn)
inactive: outcome [8] | outcome [2] | outcome [4] | outcome [6]

CCN(CC)CC
inactive: outcome [1] | outcome [2] | outcome [9] | outcome [3] | outcome [4] | outcome [5] | outcome [7] | outcome [6]

Cc1ccc(N)nc1
inactive: outcome [1] | outcome [2] | outcome [3] | outcome [10] | outcome [4] | outcome [6]

C/C=C(\C)C(=O)OC/C=C(\C)CCC=C(C)C
inactive: outcome [8] | outcome [2] | outcome [3] | outcome [4] | outcome [5] | outcome [7] | outcome [6]

O=C(OOC(=O)c1ccccc1)c1ccccc1
inactive: outcome [1] | outcome [2] | outcome [3]

Cc1ccc2ccccc2n1
inactive: outcome [1] | outcome [2] | outcome [3] | outcome [4] | outcome [5] | outcome [7] | outcome [6]

C[C@]12C=CC(=O)C=C1[C@@H](F)C[C@@H]1[C@@H]2[C@@H](O)C[C@@]2(C)[C@H]1CC[C@]2(O)C(=O)CO
inactive: outcome [8] | outcome [2] | outcome [3] | outcome [5] | outcome [7] | outcome [6]

CCOC(=O)CC
inactive: outcome [8] | outcome [2] | outcome [10] | outcome [6]

CCCCCCCCCCCCCCCCN(C)C
inactive: viability change, negative = cytotoxic [1] 1.6% [at 6.26 µM] | ratio activity, negative = inhibition [2] -0.339% [at 6.26 µM] | activity change, negative = inhibition [9] -5.41% [at 5.95 µM] | viability change, negative = cytotoxic [3] 0.68% [at 5.95 µM] | activity change, negative = cytotoxicity [4] -0.818% [at 5.95 µM] | activity change, negative = cytotoxicity [6] 12.1% [at 5.95 µM]

CC(C)C(=O)Nc1cccc(C2CN3CCSC3=N2)c1 (stereo not drawn)
inactive: outcome [1] | outcome [2] | outcome [3] | outcome [10] | outcome [4] | outcome [5] | outcome [7] | outcome [6]

O=c1c(O)c(O)c1=O
inactive: outcome [1] | outcome [2] | outcome [3] | outcome [4] | outcome [5] | outcome [7] | outcome [6]

CC(C)(C)C(=O)CCc1ccc(Cl)cc1
inactive: outcome [1] | outcome [2] | outcome [3] | outcome [4] | outcome [5] | outcome [7] | outcome [6]

CC(=O)OC1CCC(C(C)(C)C)CC1 (stereo not drawn)
inactive: outcome [1] | outcome [2] | outcome [3] | outcome [4] | outcome [5] | outcome [6]

Nc1nc(Cl)cc(Cl)n1
inactive: outcome [1] | outcome [2] | outcome [9] | outcome [10] | outcome [4] | outcome [5] | outcome [6]

COC(C)(C)CC(C)=O
inactive: outcome [8] | outcome [2] | outcome [10] | outcome [5] | outcome [6]

CCCCCCC(O)CO (stereo not drawn)
inactive: outcome [1] | outcome [2] | outcome [3] | outcome [10] | outcome [4] | outcome [6]

COc1ccc2cc(CCC(C)=O)ccc2c1
inactive: outcome [8] | outcome [3] | outcome [10] | outcome [6]

CCCCNCC
inactive: outcome [1] | outcome [2] | outcome [3] | outcome [4] | outcome [6]

CC(=O)SC[C@@H](C)C(=O)N1CCC[C@H]1C(=O)N[C@@H](Cc1ccccc1)C(=O)O
inactive: outcome [1] | outcome [2] | outcome [9] | outcome [3] | outcome [10] | outcome [4] | outcome [5] | outcome [7] | outcome [6]

NCC1CCC(C(=O)Oc2ccc(CCC(=O)O)cc2)CC1 (stereo not drawn)
inactive: outcome [1] | outcome [2] | outcome [9] | outcome [3] | outcome [10] | outcome [5] | outcome [7] | outcome [6]

c1cc2ccc3ccc4ccc5cccc6c(c1)c2c3c4c56
inactive: viability change, negative = cytotoxic [1] -10.9% [at 2.83 µM] | ratio activity, negative = inhibition [2] 2.1% [at 2.83 µM] | activity change, negative = inhibition [9] 6.71% [at 2.69 µM] | viability change, negative = cytotoxic [3] 0.833% [at 2.7 µM] | activity change, negative = cytotoxicity [4] 2.77% [at 2.69 µM] | activity change, negative = inhibition [7] -9.77% [at 3.11 µM] | activity change, negative = cytotoxicity [6] 11.1% [at 2.7 µM]

CC(O)C(CO)C(C)O (stereo not drawn)
inactive: outcome [1] | outcome [2] | outcome [4] | outcome [6]

CC[C@@]1(c2ccccc2)NC(=O)N(C)C1=O
inactive: outcome [1] | outcome [3] | outcome [10] | outcome [4] | outcome [5] | outcome [6]

CCCCC(CC)CCC(CC(C)C)OS(=O)(=O)O (stereo not drawn)
inactive: outcome [1] | outcome [3] | outcome [10] | outcome [4] | outcome [5] | outcome [7] | outcome [6]

CCOC(=O)CN1CCCC1=O
inactive: outcome [1] | outcome [2] | outcome [5] | outcome [7] | outcome [6]

COc1cc(S(N)(=O)=O)cc(C(=O)O)c1OC
inactive: outcome [1] | outcome [2] | outcome [4] | outcome [5] | outcome [7] | outcome [6]

CN(C)CCC[C@@]1(c2ccc(F)cc2)OCc2cc(C#N)ccc21
inactive: outcome [1] | outcome [2] | outcome [4] | outcome [5] | outcome [6]

Cc1ccc(OC(=O)CC(C)C)cc1
inactive: outcome [1] | outcome [9] | outcome [3] | outcome [10]

CCCCN=C(N)N=C(N)N
inactive: outcome [1] | outcome [2] | outcome [6]

O=C1Nc2ccccc2C1=O
inactive: outcome [1] | outcome [2] | outcome [4] | outcome [5] | outcome [7] | outcome [6]

Cc1nc2ccc(Cl)cc2[nH]1
inactive: outcome [1] | outcome [9] | outcome [3] | outcome [10] | outcome [4] | outcome [5] | outcome [7] | outcome [6]

Cc1ccc2cccnc2c1
inactive: outcome [1] | outcome [9] | outcome [10] | outcome [4] | outcome [5] | outcome [6]

CC(C)=CCC/C(C)=C\C#N
inactive: outcome [1] | outcome [3] | outcome [10] | outcome [4] | outcome [5] | outcome [7] | outcome [6]

CCOC(=O)COc1ccc2c(C)c(CCN(CC)CC)c(=O)oc2c1Cl
inactive: outcome [1] | outcome [9] | outcome [10] | outcome [4] | outcome [5] | outcome [6]

O=C(O)COc1ccc2ccccc2c1
inactive: outcome [1] | outcome [3] | outcome [10] | outcome [4] | outcome [5] | outcome [7] | outcome [6]

CCCC[O][Al]([O]CCCC)[O]CCCC
inactive: outcome [1] | outcome [3] | outcome [10] | outcome [4] | outcome [5] | outcome [6]

C=CCOC(=O)CCCCCCCC
inactive: outcome [1] | outcome [3] | outcome [10] | outcome [4] | outcome [5] | outcome [7]

Cc1ccc(S(=O)(=O)NC(=O)NN2CC3CCCC3C2)cc1 (stereo not drawn)
inactive: outcome [1] | outcome [2] | outcome [4] | outcome [5] | outcome [7] | outcome [6]

CCC(C)(C)C
inactive: outcome [1] | outcome [9] | outcome [3] | outcome [10] | outcome [4] | outcome [5] | outcome [7] | outcome [6]
